Test results: PubChem BioAssay
For some of these results: Results with a measured potency or affinity are listed apart. Active and inactive are the calls of the source. Unless noted, how the calls were made is not given here.

Key:
[1] = antimalarial activity against Dd2 strain (AID 2302;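 active means growth inhibition above 50% at the single 2 µM test dose, taken to imply half-maximal potency below 2 µM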;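 further: 0% = DMSO untreated growth and 100% = chloroquine plus artemisinin killed control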); settings: P. falciparum Dd2 in RBCs, LDH growth readout, 72 h; at 2 µM; hits give high values
[2] = HepG2 cytotoxicity, primary screen, cytotoxicity control for P. falciparum antimalarial project, cell-based, ATP luminescence (AID 2303;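 active means inhibition above 50%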;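 further: 0% = DMSO wells and 100% = digitonin-killed cells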); settings: HepG2 viability, 24-48 h, at 10 µM, hits give high values
[3] = biological target: L-lactate dehydrogenase (Plasmodium falciparum (isolate CDC / Honduras)) (UniProt Q27743); assay: PfLDH activity inhibition – cell lysate, 3D7 strain, counter-screen for P. falciparum growth inhibition project (AID 2304);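 further: 0% = vehicle and 100% = reference inhibitor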; settings: P. falciparum 3D7 crude extract, LDH APAD/NBT absorbance; at 2 µM; hits give high values
L-lactate dehydrogenase (Plasmodium falciparum (isolate CDC / Honduras)), sequence (Q27743 whole entry, looked up): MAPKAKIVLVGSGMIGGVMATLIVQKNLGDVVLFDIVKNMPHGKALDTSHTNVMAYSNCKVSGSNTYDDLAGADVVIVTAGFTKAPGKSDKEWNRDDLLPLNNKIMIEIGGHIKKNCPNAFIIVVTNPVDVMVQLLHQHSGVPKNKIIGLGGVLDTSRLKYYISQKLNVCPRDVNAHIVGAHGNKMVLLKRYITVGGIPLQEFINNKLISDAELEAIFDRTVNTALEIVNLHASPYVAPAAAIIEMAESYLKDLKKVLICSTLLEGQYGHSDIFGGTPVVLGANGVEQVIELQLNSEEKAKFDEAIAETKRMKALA

[4] = inhibition of 3D7 malaria parasite growth – strain 3D7 (AID 2306);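 further: 0% = DMSO wells and 100% = chloroquine plus artemisinin control wells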; settings: P. falciparum 3D7 erythrocytic growth, LDH absorbance, 72 h; at 2 µM; hits give high values
[5] = biological target: Calcium-dependent protein kinase 1 (Plasmodium falciparum (isolate 3D7)) (UniProt P62344); assay: PfCDPK1 kinase inhibitors, biochemical, TCAMS library (AID 1159585; cut-off not given, nearly all actives have IC50 up to about 0.98 µM;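 further: inhibitors leave more ATP so luminescence rises with inhibition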); settings: recombinant PfCDPK1, Kinase-Glo ATP depletion luminescence
Calcium-dependent protein kinase 1 (Plasmodium falciparum (isolate 3D7)), sequence (P62344 whole entry, looked up): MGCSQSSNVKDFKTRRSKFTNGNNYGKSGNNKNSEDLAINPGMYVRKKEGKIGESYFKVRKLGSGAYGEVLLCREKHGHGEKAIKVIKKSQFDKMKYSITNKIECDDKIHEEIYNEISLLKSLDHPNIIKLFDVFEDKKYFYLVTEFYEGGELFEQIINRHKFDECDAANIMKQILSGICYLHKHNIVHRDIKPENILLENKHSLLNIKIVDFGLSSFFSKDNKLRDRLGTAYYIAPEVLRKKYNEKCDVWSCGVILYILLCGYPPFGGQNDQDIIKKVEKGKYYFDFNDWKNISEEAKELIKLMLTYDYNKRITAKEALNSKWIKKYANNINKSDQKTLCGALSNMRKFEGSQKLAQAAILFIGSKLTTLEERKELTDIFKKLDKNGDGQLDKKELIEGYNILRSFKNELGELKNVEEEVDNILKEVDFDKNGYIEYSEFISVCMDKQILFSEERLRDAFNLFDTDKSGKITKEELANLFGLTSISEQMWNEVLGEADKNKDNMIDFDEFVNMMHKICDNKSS

[6] = biological target: Plasmodium falciparum protein kinase 6 (PK6, PF3D7_1337100) (UniProt Q8IDW1); assay: PfPK6 kinase inhibitors, biochemical, TCAMS library (AID 1159586); settings: recombinant PfPK6, Kinase-Glo ATP depletion luminescence
Plasmodium falciparum protein kinase 6 (PK6, PF3D7_1337100), sequence (Q8IDW1 1-305): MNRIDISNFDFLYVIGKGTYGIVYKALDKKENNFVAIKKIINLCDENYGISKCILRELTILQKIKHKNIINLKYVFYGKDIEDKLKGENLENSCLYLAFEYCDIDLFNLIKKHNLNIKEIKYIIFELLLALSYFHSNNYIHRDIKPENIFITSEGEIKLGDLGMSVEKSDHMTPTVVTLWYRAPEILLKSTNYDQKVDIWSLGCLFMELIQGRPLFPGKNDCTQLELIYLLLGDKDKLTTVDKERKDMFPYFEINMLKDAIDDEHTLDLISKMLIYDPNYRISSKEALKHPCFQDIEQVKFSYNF

[7] = biological target: Protein kinase 7 (PK7), Plasmodium falciparum 3D7 (PF3D7_0213400) (UniProt Q7YTF7); assay: inhibition of Plasmodium PK7 catalytic activity – biochemical, TCAMS antimalarial set, Kinase-Glo luminescence (AID 1159587); settings: recombinant PfPK7, Kinase-Glo ATP depletion luminescence
Protein kinase 7 (PK7), Plasmodium falciparum 3D7 (PF3D7_0213400), sequence (Q7YTF7 1-343): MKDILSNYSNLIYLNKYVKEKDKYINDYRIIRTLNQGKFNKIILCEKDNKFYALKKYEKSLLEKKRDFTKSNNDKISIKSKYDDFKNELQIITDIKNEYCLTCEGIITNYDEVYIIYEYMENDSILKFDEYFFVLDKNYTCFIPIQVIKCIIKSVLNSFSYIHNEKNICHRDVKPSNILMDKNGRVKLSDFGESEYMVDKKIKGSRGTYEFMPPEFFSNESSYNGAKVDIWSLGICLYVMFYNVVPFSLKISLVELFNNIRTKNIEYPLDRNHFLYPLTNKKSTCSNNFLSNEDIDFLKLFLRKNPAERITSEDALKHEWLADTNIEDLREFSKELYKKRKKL

[8] = biological target: Calcium-dependent protein kinase 4 (Plasmodium falciparum (isolate 3D7)) (UniProt Q8IBS5); assay: PfCDPK4 kinase inhibitors, biochemical, TCAMS library (AID 1159588; cut-off not given, nearly all actives have IC50 up to about 0.91 µM); settings: recombinant PfCDPK4, Kinase-Glo ATP depletion luminescence
Calcium-dependent protein kinase 4 (Plasmodium falciparum (isolate 3D7)), sequence (Q8IBS5 whole entry, looked up): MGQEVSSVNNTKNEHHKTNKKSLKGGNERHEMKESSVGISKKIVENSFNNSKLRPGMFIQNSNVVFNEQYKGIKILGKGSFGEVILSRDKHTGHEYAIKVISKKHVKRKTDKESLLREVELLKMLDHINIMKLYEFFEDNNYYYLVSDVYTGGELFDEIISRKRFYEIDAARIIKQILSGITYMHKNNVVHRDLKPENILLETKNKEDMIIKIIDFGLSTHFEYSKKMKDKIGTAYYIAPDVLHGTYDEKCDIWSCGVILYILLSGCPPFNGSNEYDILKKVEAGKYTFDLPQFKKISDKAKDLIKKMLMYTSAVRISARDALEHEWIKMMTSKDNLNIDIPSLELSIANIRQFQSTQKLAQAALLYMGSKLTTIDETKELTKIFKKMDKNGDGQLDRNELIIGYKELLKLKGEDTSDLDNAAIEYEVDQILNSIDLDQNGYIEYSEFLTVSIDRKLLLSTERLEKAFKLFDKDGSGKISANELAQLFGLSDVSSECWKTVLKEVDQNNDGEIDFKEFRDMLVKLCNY

CCOC(=O)c1ccc(NC(=O)c2ccccc2C(=O)O)cc1
active: growth inhibition [4] 92%
inactive: growth inhibition [1] 0% | inhibition [2] 2% | inhibition [3] -3% | outcome [5] | outcome [6] | outcome [7] | outcome [8]

NC(=O)C1CCN(Cc2ccc(-c3ccc(-c4nc5ccc(F)cc5[nH]4)cc3)cc2)CC1
inactive: inhibition [2] 12% | inhibition [3] 7% | outcome [5] | outcome [6] | outcome [7] | outcome [8]
active: growth inhibition [1] 100% | growth inhibition [4] 101%

O=C(NCCc1ccc(O)cc1)n1c2ccccc2c2ccccc21
active: growth inhibition [1] 76% | growth inhibition [4] 83%
inactive: inhibition [2] 3% | inhibition [3] -1% | outcome [5] | outcome [6] | outcome [7] | outcome [8]

OC(CNC1CCCCC1)Cn1c2ccccc2c2ccccc21 (stereo not drawn)
inactive: inhibition [2] 11% | inhibition [3] 0% | outcome [5] | outcome [6] | outcome [7] | outcome [8]
active: growth inhibition [1] 92% | growth inhibition [4] 97%

Cc1ccc(F)c(NC(=O)c2c(-c3c(F)cccc3Cl)noc2C)c1
inactive: growth inhibition [1] 18% | inhibition [2] 13% | inhibition [3] 0% | outcome [5] | outcome [6] | outcome [7] | outcome [8]
active: growth inhibition [4] 90%

NCc1cccc(-c2ccc3ccnc(N)c3c2)c1
active: growth inhibition [1] 96% | growth inhibition [4] 101%
inactive: inhibition [2] 7% | inhibition [3] 0% | outcome [5] | outcome [6] | outcome [7] | outcome [8]

C=CCN(c1ccc(OC)cc1)S(=O)(=O)c1ccc(Cl)c(C(=O)Nc2cccc(C#N)c2)c1
inactive: inhibition [2] 6% | inhibition [3] 6% | outcome [5] | outcome [6] | outcome [7] | outcome [8]
active: growth inhibition [1] 73% | growth inhibition [4] 96%

CC(C)CC(=O)Nc1cc(=O)[nH]c2nc(-c3ccccc3)nn12
inactive: inhibition [2] -6% | inhibition [3] -6% | outcome [5] | outcome [6] | outcome [7] | outcome [8]
active: growth inhibition [1] 85% | growth inhibition [4] 89%

CC1(C)N=C(NC(=O)c2cc([N+](=O)[O-])cc([N+](=O)[O-])c2)N=C(N)N1OCc1cccc2ccccc12
inactive: growth inhibition [1] 20% | inhibition [3] -6% | outcome [5] | outcome [6] | outcome [7] | outcome [8]
active: inhibition [2] 66% | growth inhibition [4] 94%

COc1cc(Cc2cnc(N)nc2N)ccc1OCC(=O)Nc1ccc(C)cc1
active: growth inhibition [4] 95%
inactive: growth inhibition [1] 18% | inhibition [2] 10% | inhibition [3] -2% | outcome [5] | outcome [6] | outcome [7] | outcome [8]

CC(C)(C)OC(=O)Cn1cnc2cc(NC(=O)c3cc([N+](=O)[O-])cc([N+](=O)[O-])c3)ccc21
active: growth inhibition [1] 97% | growth inhibition [4] 100%
inactive: inhibition [2] 11% | inhibition [3] 5% | outcome [5] | outcome [6] | outcome [7] | outcome [8]

COc1ccc2ncc(Cl)c(CCN3CC[C@@H](CNCc4cc5c(cn4)OCS5)C3)c2n1
active: growth inhibition [4] 99%
inactive: growth inhibition [1] 31% | inhibition [2] 22% | inhibition [3] 3% | outcome [5] | outcome [6] | outcome [7] | outcome [8]

O=C1CCCN1CCCNCc1ccc(-c2ccc(-c3nc4ccc(F)cc4[nH]3)cc2)cc1
inactive: inhibition [2] 16% | inhibition [3] -3% | outcome [5] | outcome [6] | outcome [7] | outcome [8]
active: growth inhibition [1] 99% | growth inhibition [4] 100%

CC(CCc1ccccc1)NCC(O)c1cccc([N+](=O)[O-])c1 (stereo not drawn)
active: growth inhibition [1] 98% | growth inhibition [4] 97%
inactive: inhibition [2] -2% | inhibition [3] 1% | outcome [5] | outcome [6] | outcome [7] | outcome [8]

CNCCNCc1cccc(-c2ccc(-c3nc4c(C)cccc4[nH]3)s2)c1
active: growth inhibition [4] 92%
inactive: growth inhibition [1] 8% | inhibition [2] 10% | inhibition [3] -6% | outcome [5] | outcome [6] | outcome [7] | outcome [8]

O=C(/C=C/c1ccc(Cl)c(Cl)c1)NCCCCCN1CCC(NC(=O)Nc2ccc([N+](=O)[O-])cc2)CC1
active: growth inhibition [4] 102%
inactive: growth inhibition [1] 2% | inhibition [2] 20% | inhibition [3] 2% | outcome [5] | outcome [6] | outcome [7] | outcome [8]

Cc1cc(N2CCCC2)nc(Nc2ccc(NC(=O)C(C)(C)C)cc2)n1
active: growth inhibition [4] 95%
inactive: growth inhibition [1] 15% | inhibition [2] 24% | inhibition [3] 2% | outcome [5] | outcome [6] | outcome [7] | outcome [8]

CC(C(=O)Nc1ccc(Br)cc1Br)N1CCN(C(=O)c2ccco2)CC1 (stereo not drawn)
inactive: inhibition [2] 3% | inhibition [3] -3% | outcome [5] | outcome [6] | outcome [7] | outcome [8]
active: growth inhibition [1] 84% | growth inhibition [4] 91%

CN(CCCCCNC(=O)/C=C/c1ccc(Cl)c(Cl)c1)CCc1c[nH]c2ccccc12
active: growth inhibition [4] 91%
inactive: growth inhibition [1] 18% | inhibition [2] 40% | inhibition [3] 2% | outcome [5] | outcome [6] | outcome [7] | outcome [8]

CCOC(=O)c1ccc(NC(=O)Nc2cccc(-c3cccc(-c4nc5c(C)cccc5[nH]4)c3)c2)cc1
inactive: inhibition [2] 37% | inhibition [3] 0% | outcome [5] | outcome [6] | outcome [7] | outcome [8]
active: growth inhibition [1] 99% | growth inhibition [4] 100%

CNC(=S)NN=C(C)c1ccccn1
inactive: inhibition [3] -4% | outcome [5] | outcome [6] | outcome [7] | outcome [8]
active: growth inhibition [1] 99% | inhibition [2] 64% | growth inhibition [4] 98%

CC(C)C[C@H](NC(=O)c1cc2ccccc2s1)C(=O)N[C@H]1CCN(Cc2ccc(I)c(OCCN3CCCC3)c2)C1
inactive: inhibition [2] 3% | inhibition [3] -1% | outcome [5] | outcome [6] | outcome [7] | outcome [8]
active: growth inhibition [1] 88% | growth inhibition [4] 92%

COc1ccc2nccc([C@@H](O)CN3CCC(NC(=O)C(c4ccsc4)N4CCN(c5ccccc5OC)CC4)CC3)c2c1 (stereo partly drawn)
active: growth inhibition [1] 50% | growth inhibition [4] 95%
inactive: inhibition [2] 11% | inhibition [3] -2% | outcome [5] | outcome [6] | outcome [7] | outcome [8]

O=C(NCCCCCN1CCC(c2c[nH]c3ccccc23)CC1)c1ccc(Cl)c(Cl)c1
inactive: growth inhibition [1] 10% | inhibition [2] 48% | inhibition [3] -2% | outcome [5] | outcome [6] | outcome [7] | outcome [8]
active: growth inhibition [4] 85%

C(=NNc1ccnc2ccccc12)c1ccncc1
inactive: growth inhibition [1] 27% | inhibition [2] 7% | inhibition [3] -2% | outcome [5] | outcome [6] | outcome [7] | outcome [8]
active: growth inhibition [4] 95%

COc1ccccc1-c1cccc(-c2cccc(NC(=O)c3ccc([N+](=O)[O-])o3)c2)n1
inactive: inhibition [3] -1% | outcome [5] | outcome [6] | outcome [7] | outcome [8]
active: growth inhibition [1] 59% | inhibition [2] 78% | growth inhibition [4] 97%

O=C(Cn1c(SCc2cccc(F)c2F)cc(=O)c2ccccc21)N(CCCn1ccnc1)Cc1ccc(-c2ccc(C(F)(F)F)cc2)cc1
inactive: inhibition [2] 21% | inhibition [3] -5% | outcome [5] | outcome [6] | outcome [7] | outcome [8]
active: growth inhibition [1] 99% | growth inhibition [4] 99%

CSc1c(CNCCCNc2cc(=O)c3ccccc3[nH]2)[nH]c2ccccc12
inactive: growth inhibition [1] 21% | inhibition [2] 0% | inhibition [3] 2% | outcome [5] | outcome [6] | outcome [7] | outcome [8]
active: growth inhibition [4] 87%

CC(C)(C)c1ccc(CN2CCC(NC(=O)c3ccc(-c4cccc(F)c4)s3)CC2)cc1
inactive: growth inhibition [1] 24% | inhibition [2] 35% | inhibition [3] 0% | outcome [5] | outcome [6] | outcome [7] | outcome [8]
active: growth inhibition [4] 92%

O=C(COc1ccccc1)Nn1cnc2ccccc21
inactive: growth inhibition [1] -3% | inhibition [2] 2% | inhibition [3] 3% | outcome [5] | outcome [6] | outcome [7] | outcome [8]
active: growth inhibition [4] 91%

Cn1cnc(-c2ccc3c(c2)CCN(CCC2CCC(NC(=O)/C=C/c4ccc(F)cc4)CC2)CC3)c1 (stereo not drawn)
active: growth inhibition [4] 90%
inactive: growth inhibition [1] 18% | inhibition [2] 26% | inhibition [3] 4% | outcome [5] | outcome [6] | outcome [7] | outcome [8]

COC(=O)c1ccc2c(c1)nc(Nc1cccc(F)c1)n2CC(O)c1ccccn1 (stereo not drawn)
active: growth inhibition [1] 96% | growth inhibition [4] 99%
inactive: inhibition [2] -7% | inhibition [3] -1% | outcome [5] | outcome [6] | outcome [7] | outcome [8]

COc1cccc(-c2cnc(-c3ccncc3)nc2C2CCN(Cc3ccc(NC(C)=O)cc3)CC2)c1
active: growth inhibition [4] 89%
inactive: growth inhibition [1] -3% | inhibition [2] 17% | inhibition [3] 0% | outcome [5] | outcome [6] | outcome [7] | outcome [8]

CN(C)CCNC(=O)NC1CN(c2ncnc3cc(-c4ccccc4)sc23)C1
active: growth inhibition [4] 100%
inactive: growth inhibition [1] 39% | inhibition [2] 7% | inhibition [3] 5% | outcome [5] | outcome [6] | outcome [7] | outcome [8]

COc1ccccc1C1CCN(C2CCC(NC(=O)/C=C/c3cc(F)c(F)cc3F)CC2)CC1 (stereo not drawn)
active: growth inhibition [4] 85%
inactive: growth inhibition [1] 0% | inhibition [2] 39% | inhibition [3] -5% | outcome [5] | outcome [6] | outcome [7] | outcome [8]

O=C(CCC1CCCCC1)NCCNc1cccc2ccccc12
active: growth inhibition [1] 57% | growth inhibition [4] 90%
inactive: inhibition [2] 7% | inhibition [3] -1% | outcome [5] | outcome [6] | outcome [7] | outcome [8]

O=C1CCCN1CCCNCc1ccc(-c2cccc(-c3nc4ccccc4[nH]3)c2)cc1
inactive: growth inhibition [1] 0% | inhibition [2] 19% | inhibition [3] -5% | outcome [5] | outcome [6] | outcome [7] | outcome [8]
active: growth inhibition [4] 96%

COc1ccccc1N1CCN(CCCCNC(=O)c2ccc(NC(=O)c3ccc4ccccc4c3)cc2)CC1
inactive: growth inhibition [1] 18% | inhibition [2] 16% | inhibition [3] 1% | outcome [5] | outcome [6] | outcome [7] | outcome [8]
active: growth inhibition [4] 97%

COc1cc(NC2=C(c3ccccc3)C(=O)c3ccccc32)ccn1
active: growth inhibition [1] 96% | growth inhibition [4] 96%
inactive: inhibition [2] 7% | inhibition [3] 4% | outcome [5] | outcome [6] | outcome [7] | outcome [8]

Cc1c(C)n(Cc2ccccc2)c2ncnc(OC3CCN(CC(=O)NCC4CC4)CC3)c12
active: growth inhibition [1] 79% | growth inhibition [4] 92%
inactive: inhibition [2] 17% | inhibition [3] -3% | outcome [5] | outcome [6] | outcome [7] | outcome [8]

O=C(CC(=O)C(F)(F)F)c1ccccc1[N+](=O)[O-]
inactive: inhibition [3] -6% | outcome [5] | outcome [6] | outcome [7] | outcome [8]
active: growth inhibition [1] 95% | inhibition [2] 65% | growth inhibition [4] 97%
